The text below walks through data of PubChem BioAssay (NCI).

Each structure is given as a SMILES string. Compounds without any hit were thinned out: in the full panel of roughly 83,000, 20% have a hit.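 Compound tested at a single concentration for 48 hours in 96-well plates; a percent growth value below 10 was scored as active.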 Unmarked numbers belong to inactive results. Active and inactive are the calls of the source.

The assay concerns BT-549 breast. Kind of assay: NCI-60 one-dose screen, 48 h (100 = growth as untreated, 0 = no growth, -100 = all killed). As to conditions: 10 µM unless noted. Here is the method:
Growth inhibition of the BT-549 human tumor cell line is measured as a screen for anti-cancer activity. Cells are grown in 96 well plates and exposed to the test compound for 48 hours. Compounds are tested at a single concentration, which is 10^-5 M for most compounds. The reported endpoint is percent growth (GI% or GIPRCNT), where numbers from 0 - 100% represent growth inhibition, and numbers from -100% - 0 represent cell death. For example, a value of 40 represents 60% growth inhibition. A value of 0 means no net growth occurred over the course of the experiment. A value of -40 indicates 40% of cells at the beginning of the experiment died by the end of the experiment. A value of -100 means all cells are dead at the end of the experiment.
NCI-60 Human Tumor Cell Lines Screen was performed using the standard one-dose NCI protocol, which is described in more detail at https://dtp.cancer.gov/discovery_development/nci-60/default.htm.
Compounds with GIPRCNT values below 10 were considered active. Activity score was based on GIPRCNT using the following formula: […]
Score is 0 for GIPRCNT values of 100 or above, 50 for GIPRCNT values of 0, and 100 for GIPRCNT values of -100.
Consider `CN(C)CCCn1c(=O)c2ccccc2c2ccccc21`, for which the growth was 103%.
With `N=C1CCC(=N)c2c1c(O)c1ccccc1c2O` the figure was 97.1%.
Then `COc1cccc(-c2nn(-c3ccccc3)cc2-c2ccnc(NCCNC(=O)Nc3cccc(C(F)(F)F)c3)c2)c1`, with 26.1%; and `COc1cc(C(=O)c2cc(C)c3[nH]c4ccc(Cl)cc4c3c2C)cc(OC)c1OC`, with 14.4%.
With `Nc1nc(N)c2c(n1)NC(c1ccccc1)C1CCc3ccccc3C1=N2` (stereo not given) the figure was 39%; with `COc1ccc(C2CC(c3cccc(OC)c3)=NN2C(=O)c2cc(OC)c(OC)c(OC)c2)cc1` (stereo not given), 39.5%.
Consider `O=C(c1ccccc1)c1c(/C=C/c2ccc(Cl)cc2)nc2ccccc2c1/C=C/c1cccs1`, for which the growth was 99.3%.
Then `CCCCCCCCCCCC(c1ccccc1)[N+](C)(C)C` (stereo not given), with -36.3% (active); and `CC(C)(C)c1ccc(/C=C/C(=O)Nc2ccc(O)cc2)cc1`, with 66.6%; and `N#CCN1C(=O)C2C3=C(CCCC3)SC2N=C1CN1CCCC1` (stereo not given), with 114%.
Then `CN1CCN(CC(=O)Nc2nc(-c3cccc(NS(=O)(=O)c4cccc5c(N(C)C)cccc45)c3)cs2)CC1`, with 97.1%.
With `CCCCCCCOc1c(OC)cc(C2CC(=O)Nc3c2c(C)nn3-c2nc3ccccc3[nH]2)cc1OC` (stereo not given) the figure was 6.89% (active).
Regarding `N#Cc1c(N)nc2c(C#N)c(NC(=O)c3ccccc3)nn2c1-c1ccccc1`, the growth was 97.6%.
Then `CN(C)CCNc1nc2ccccc2c2c1c1c(n2Cc2ccccc2)-c2ccccc2C1=O`, with -86.8% (active).
With `Cc1ccc(Nc2nc(N)nc(CSCC(=O)NN)n2)cc1` the figure was 93.6%.
With `CC(C)CCC[C@@H](C)[C@H]1CC[C@H]2[C@@H](Nc3ccc(O)cc3)CCC[C@]12C` the figure was 113%; with `COc1cc(/C=N/NC(=O)Cn2c(C(C)C)nc3ccccc32)ccc1O`, 100%; with `CNC(=O)NCC1OC(n2cnc3c(NC(=O)Nc4ccccc4)ncnc32)C(O[Si](C)(C)C(C)(C)C)C1CC(=O)N(C)OC` (stereo not given), 25.5%.
For `N#C/C(=C\c1ccc2c(c1)OCO2)n1nnc2cc(F)c(F)cc21`, the growth was 60%.
Take `NC(N)=NN=C(c1ccccc1)c1ccccc1`: the growth is 44.1%.
Then `COc1ccc(C2=Nc3c(N)ncnc3NC(c3ccc4c(c3)OCO4)C2)cc1` (stereo not given), with 89%.
With `COC(=O)[C@]12CC[C@@H](C)[C@H](C)[C@@H]1C1=CC[C@@H]3[C@@]4(C)C(C=O)=C[C@@](C)(COC(C)=O)[C@@H]4[C@H](O)C[C@@]3(C)[C@]1(C)CC2` the figure was -19.8% (active).
Then `COc1ccc2oc3c(C)c4c(c(C)c3c2c1)C(=O)N(Cc1ccccc1)C4=O`, with 96.1%; and `CNC(=O)CCN1CCN(CC/C=C2\c3ccccc3Sc3ccc(Cl)cc32)CC1`, with 91.5%.
As to `CCN(CC)CCN1CC(O)=C(c2nc(-c3ccc(Cl)cc3)cs2)C1=N`, the growth was 49.9%.
With `c1c[nH]c(CNC2CCCCC2)c1` the figure was 105%; with `C[C@@H]1N=C(c2ccc3ccccc3n2)Nc2nc3ccccn3c2C1=O`, 88.8%.
With `COc1cc(C(=O)/C=C/c2c(C(F)(F)F)nc3sccn23)cc(OC)c1OC` the figure was -14.2% (active).
With `CCOC(=O)c1csc(NC(=O)COc2cccc(/C=C3\Oc4cc(OC)ccc4C3=O)c2)n1` the figure was 84.7%; with `COc1ccc(-c2nc3c(N)c(CO)c(C)nc3o2)cc1`, 118%; with `COC(=O)c1ccc(C2Nc3ccc(S(=O)(=O)Nc4ccc(C)c(C)c4)cc3C3OCCC23)cc1` (stereo not given), 84.7%.
Consider `COc1ccc(NC(=O)CSc2nc(C)c(C(C)=O)n2-c2ccc([N+](=O)[O-])cc2)cc1`, for which the growth is 91.5%.
With `Cn1cc(-c2csc(-c3ccccc3)n2)c2cccnc21` the figure was -39.4% [100 µM] (active); with `COc1ccc(C2c3ccc4ccccc4c3Oc3nc(C)[nH]c(=O)c32)cc1` (stereo not given), 109%; with `C[C@H]1[C@H]2[C@H]3CC[C@@H]4[C@@]5(C)C/C(=C/c6cccnc6)C(=O)C(C)(C)[C@@H]5CC[C@@]4(C)[C@]3(C)CC[C@]23CO[C@]1(C)[C@@H](C(=O)/C=C\c1cccnc1)C3`, -20.1% (active).
With `Cc1ccc(S(=O)(=O)NCC[C@@H]2C[C@H]2c2cc3ccccc3s2)cc1` the figure was 102%; with `COc1ccc(/C=C/c2c(C(=O)/C=C/c3ccc(F)cc3)c(C)nc3ccccc23)cc1`, 67.5%; with `O=c1[nH]nc(-c2ccccc2)c2c(-c3ccccc3)onc12`, 22.8%.
With `CCOC(=O)/C=C/c1cc2cc(-c3csc4ccccc34)ccc2[nH]1` the figure was 69.6%; with `Cc1ccc2nc(NC(=O)CSc3nc(-c4ccccc4)c(C#N)c(=O)n3Cc3ccccc3)sc2c1`, 89.3%.
